Results on 9 compounds are retold here after PubChem BioAssay (Tox21).

Structures are written as SMILES. Results filed as inconclusive are left out. The source made the active and inactive calls. Unless noted, the call rests on the fitted dose curve; in most records, active means well fitted curve in the direction sought with a large enough effect in the repeat runs; inconclusive means weak or mixed curves; inactive means no such curve, though single readings can be large; an effect the other way counts as inactive or inconclusive.

Assay [1] in a line: qHTS assay to identify small molecule antagonists of the glucocorticoid receptor (GR) signaling pathway - cell viability counter screen (AID 720693). Further: nearly all actives have a fitted effect of over 55% in size.
The nature of assay [2]: qHTS assay for identifying genotoxic compounds that show differential cytotoxicity against isogenic chicken DT40 cell lines with known DNA damage response pathways - wild type cell line (AID 743012). Further: nearly all actives have a fitted effect of over 60% in size. Further: potency means the concentration at half of the fitted maximal effect. Summed up: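 Quantitative HTS on parental DT40 cells: 40 h compound treatment at 37 C/5% CO2, with viability then determined by CellTiter-Glo luminescence. Values serve as the DNA repair-proficient reference for differential cytotoxicity.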

Assay [3] is described as follows: qHTS assay for identifying genotoxic compounds that show differential cytotoxicity against isogenic chicken DT40 cell lines with known DNA damage response pathways - Rev3 mutant cell line (AID 743014). Further: nearly all actives have a fitted effect of over 55% in size. Further: potency means the concentration at half of the fitted maximal effect.
Assay [4] is described as follows: qHTS assay for identifying genotoxic compounds that show differential cytotoxicity against isogenic chicken DT40 cell lines with known DNA damage response pathways - Rad54/Ku70 mutant cell line (AID 743015). Further: nearly all actives have a fitted effect of over 60% in size. Further: potency means the concentration at half of the fitted maximal effect. On the technique in general: Quantitative high-throughput screening tests each substance at several concentrations.
Assay [5] is described as follows: qHTS assay to identify small molecule antagonists of the androgen receptor (AR) signaling pathway - cell viability counter screen (AID 743033; further: nearly all actives have a fitted effect of over 45% in size).
In assay [6] the target is Androgen receptor (Homo sapiens) (UniProt P10275). The experiment in a line: qHTS assay to identify small molecule agonists of the androgen receptor (AR) signaling pathway (AID 743036; active means well fitted activation curve with a large enough effect in the signal ratio in the repeat runs, with a control signal flat, not every such curve was filed as active; the % refers to the signal ratio). In outline:
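Screening used 2,000 AR-bla HEK293 cells per well, treated 16 h at 37C with test compounds in DMSO alongside positive and DMSO-only controls; beta-lactamase activity was then read by LiveBLAzer B/G FRET fluorescence after 2 h at room temperature.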

For assay [7] the target is unchanged. The experiment in a line: qHTS assay to identify small molecule agonists of the androgen receptor (AR) signaling pathway using the MDA cell line (AID 743040; further: nearly all actives have a fitted effect of over 20% in size). Summed up: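 Cells plated, 5 h at 37C/0% CO2; compound or DMSO pinned; 16 h at 37C; ONE-Glo added; luminescence measured after 30 min at room temperature. Reporter line: MDA-kb2 with MMTV-luciferase responsive to AR and GR.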

Assay [8] can be described thus: qHTS assay to identify small molecule antagonists of the androgen receptor (AR) signaling pathway using the MDA cell line - cell viability counter screen (AID 743041; further: nearly all actives have a fitted effect of over 45% in size). In outline: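 Cells were plated at 3,000 per well and left 5 h. Compounds in DMSO were then pinned in, followed by R1881. After 16 h at 37C, CellTiter-Fluor fluorescence gave viability.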
Assay [9] addresses Androgen receptor (Homo sapiens) (UniProt P10275). Nature of the assay: qHTS assay to identify small molecule antagonists of the androgen receptor (AR) signaling pathway using the MDA cell line (AID 743042; further: nearly all actives have a fitted effect of over 55% in size; further: potency means the concentration at half of the fitted maximal effect). In outline:
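Antagonist mode: compounds plus R1881 agonist added to MDA-kb2 AR-luc cells, incubated 16 h at 37C. Luciferase reporter luminescence quantified, with multiplexed CellTiter-Fluor readout for cell viability.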

Assay [10] is described as follows: qHTS assay to identify small molecule antagonists of the thyroid receptor (TR) signaling pathway - cell viability counter screen (AID 743064). Further: nearly all actives have a fitted effect of over 50% in size. Further: potency means the concentration at half of the fitted maximal effect. Summed up:
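Viability of T3-stimulated (1 nM final) GH3.TRE-Luc cells is measured by CellTiter-Fluor fluorescence after 23.5 h compound exposure at 37 °C plus 30 min reagent incubation.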

Assay [11] can be described thus: qHTS assay to identify small molecule antagonists of the thyroid receptor (TR) signaling pathway (AID 743065). Further: nearly all actives have a fitted effect of over 55% in size. Further: potency means the concentration at half of the fitted maximal effect. Summed up: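 Antagonism measured as loss of luciferase signal in GH3 cells stably carrying a TRE-luciferase reporter, co-treated with compound and T3 (1 nM final) for 23.5 h at 37 C. Viability was read in the same well by CellTiter-Fluor.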
Assay [12] deals with thyroid hormone receptor (rat, GH3 cells). Nature of the assay: qHTS assay to identify small molecule agonists of the thyroid receptor (TR) signaling pathway (AID 743066; calls by dose curve).
Assay [13] in a line: qHTS assay to identify small molecule antagonists of the estrogen receptor alpha (ER-alpha) signaling pathway - cell viability counter screen (AID 743074; calls by dose curve;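 further: HEK293 cells carrying ER-alpha-UAS-bla reporter stimulated with 17beta-estradiol; nearly all actives have a fitted effect of over 45% in size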).
A short description of assay [14]: qHTS assay to identify small molecule antagonists of the estrogen receptor alpha (ER-alpha) signaling pathway using the BG1 cell line - cell viability counter screen (AID 743081).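 Further: compound given together with 17beta-estradiol as the ER stimulus; nearly all actives have a fitted effect of over 45% in size.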
The next assay addresses Aromatase (Homo sapiens) (UniProt P11511). The experiment in a line: qHTS assay to identify aromatase inhibitors (AID 743083). Further: nearly all actives have a fitted effect of over 55% in size.
Assay [15] concerns the target Androgen receptor (Homo sapiens) (UniProt P10275). The experiment in a line: qHTS assay to identify small molecule antagonists of the androgen receptor (AR) signaling pathway (AID 743035; active means well fitted inhibition curve with a large enough effect in the signal ratio in the repeat runs, not every such curve was filed as active; the % refers to the signal ratio; further: potency means the concentration at half of the fitted maximal effect). Summed up:
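Cell line: GeneBLAzer AR-UAS-bla GripTite (HEK293). Stimulus: R1881 added after compound. Exposure: 16 h, 37C, 5% CO2. Readout: LiveBLAzer B/G FRET fluorescence after 2 h at room temperature.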

The target of assay [16] is Estrogen receptor (Homo sapiens) (UniProt P03372). Nature of the assay: qHTS assay to identify small molecule antagonists of the estrogen receptor alpha (ER-alpha) signaling pathway (AID 743069; active means well fitted curve in the direction sought with a large enough effect in the signal ratio in the repeat runs, not every such curve was filed as active; the % refers to the signal ratio). Summed up:
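ER-alpha-UAS-bla GripTite HEK293 line; 2% charcoal-stripped FBS overnight; plated, 4 hr 37C/5% CO2; cpd in DMSO + 17beta-estradiol, 18 hr 37C; LiveBLAzer B/G FRET substrate 2 hr RT; fluorescence intensity.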

Assay [17] shares this target. The experiment in a line: qHTS assay to identify small molecule agonists of the estrogen receptor alpha (ER-alpha) signaling pathway (AID 743075; calls by dose curve;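 further: HEK293 GripTite cells with ER-alpha and UAS-driven beta-lactamase reporter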).
Assay [18] can be described thus: qHTS assay to identify small molecule antagonists of the estrogen receptor alpha (ER-alpha) signaling pathway using the BG1 cell line (AID 743080; calls by dose curve;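 further: BG1 cells stimulated with 17beta-estradiol alongside compound; nearly all actives have a fitted effect of over 25% in size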). Summed up: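 BG1-Luc-4E2 cells (endogenous full-length ER-alpha, 4xERE luciferase) hormone-starved 5 days in charcoal-stripped FBS, plated 4,000/well for 24 h, then compound plus 17beta-estradiol for 21.5 h at 37 C; ONE-Glo luminescence read.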

In assay [19] the target is Estrogen receptor (Homo sapiens) (UniProt P03372). Nature of the assay: qHTS assay to identify small molecule agonists of the estrogen receptor alpha (ER-alpha) signaling pathway using the BG1 cell line (AID 743079). Further: nearly all actives have a fitted effect of over 20% in size. Further: potency means the concentration at half of the fitted maximal effect. The following applies: BG1Luc4E2 cells, ERE-luciferase agonist, 22 h; activation: at 70.3 µM (top of the series).
Estrogen receptor (Homo sapiens), sequence (P03372 whole entry, looked up): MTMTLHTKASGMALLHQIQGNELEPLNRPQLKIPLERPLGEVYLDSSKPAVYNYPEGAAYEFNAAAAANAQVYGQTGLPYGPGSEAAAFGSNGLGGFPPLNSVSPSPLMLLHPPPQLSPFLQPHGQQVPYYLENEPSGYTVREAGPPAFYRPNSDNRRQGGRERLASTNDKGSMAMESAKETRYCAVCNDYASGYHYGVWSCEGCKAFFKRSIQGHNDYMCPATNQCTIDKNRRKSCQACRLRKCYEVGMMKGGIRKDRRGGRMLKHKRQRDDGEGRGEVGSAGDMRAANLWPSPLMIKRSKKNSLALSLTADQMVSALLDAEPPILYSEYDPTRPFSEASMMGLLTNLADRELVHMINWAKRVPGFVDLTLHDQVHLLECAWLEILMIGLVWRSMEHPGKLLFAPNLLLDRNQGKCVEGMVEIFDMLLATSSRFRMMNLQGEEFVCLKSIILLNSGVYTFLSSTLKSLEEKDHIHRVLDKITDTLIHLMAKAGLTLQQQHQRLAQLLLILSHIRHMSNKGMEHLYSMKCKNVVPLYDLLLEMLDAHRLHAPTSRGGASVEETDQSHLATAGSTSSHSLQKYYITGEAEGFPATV

Androgen receptor (Homo sapiens), sequence (P10275 whole entry, looked up): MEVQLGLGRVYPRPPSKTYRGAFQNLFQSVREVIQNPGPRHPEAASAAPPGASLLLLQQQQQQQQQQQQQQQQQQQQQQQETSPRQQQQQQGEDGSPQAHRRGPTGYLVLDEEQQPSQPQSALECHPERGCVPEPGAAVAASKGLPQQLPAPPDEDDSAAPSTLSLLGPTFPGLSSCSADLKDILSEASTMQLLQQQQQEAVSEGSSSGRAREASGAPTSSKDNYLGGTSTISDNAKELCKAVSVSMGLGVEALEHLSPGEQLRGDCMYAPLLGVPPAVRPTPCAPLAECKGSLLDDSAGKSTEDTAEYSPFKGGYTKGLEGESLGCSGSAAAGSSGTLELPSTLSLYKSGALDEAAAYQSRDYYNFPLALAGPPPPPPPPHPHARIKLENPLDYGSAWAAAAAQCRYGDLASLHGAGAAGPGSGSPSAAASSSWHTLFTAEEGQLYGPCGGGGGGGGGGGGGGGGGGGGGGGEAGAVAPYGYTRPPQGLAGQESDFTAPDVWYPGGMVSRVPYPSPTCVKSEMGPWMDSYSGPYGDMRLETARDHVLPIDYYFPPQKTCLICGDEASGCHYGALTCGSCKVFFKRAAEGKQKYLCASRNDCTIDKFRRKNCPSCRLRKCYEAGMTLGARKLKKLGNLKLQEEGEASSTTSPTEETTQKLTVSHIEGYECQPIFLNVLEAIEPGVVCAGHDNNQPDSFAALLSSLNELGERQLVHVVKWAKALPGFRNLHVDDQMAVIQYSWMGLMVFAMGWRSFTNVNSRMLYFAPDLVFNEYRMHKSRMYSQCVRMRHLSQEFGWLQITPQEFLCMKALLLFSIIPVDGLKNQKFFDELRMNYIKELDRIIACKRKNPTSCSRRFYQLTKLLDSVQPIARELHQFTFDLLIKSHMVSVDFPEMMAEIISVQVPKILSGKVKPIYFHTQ
Aromatase (Homo sapiens), sequence (P11511 whole entry, looked up): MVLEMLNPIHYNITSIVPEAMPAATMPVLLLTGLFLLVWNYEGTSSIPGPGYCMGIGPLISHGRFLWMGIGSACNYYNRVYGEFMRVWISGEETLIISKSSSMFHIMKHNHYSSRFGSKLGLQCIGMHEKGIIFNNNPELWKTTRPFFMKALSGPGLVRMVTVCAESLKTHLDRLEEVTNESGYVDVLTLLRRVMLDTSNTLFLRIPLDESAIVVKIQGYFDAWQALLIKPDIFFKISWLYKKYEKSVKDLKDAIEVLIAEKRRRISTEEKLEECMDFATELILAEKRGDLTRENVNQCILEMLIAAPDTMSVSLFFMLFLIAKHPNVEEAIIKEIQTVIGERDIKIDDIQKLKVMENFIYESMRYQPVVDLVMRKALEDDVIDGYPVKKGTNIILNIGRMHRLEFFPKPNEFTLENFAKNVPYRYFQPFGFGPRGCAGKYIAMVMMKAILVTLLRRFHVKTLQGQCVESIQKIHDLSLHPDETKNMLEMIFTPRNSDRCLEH

For the compound `C[N+](C)(C)CCOC(N)=O`, the Potency entry in assay [1], in assay [2], in assay [3], in assay [4], in assay [5] and in [6] was “inactive” each time. Further, the Potency result in [7], in [8], in assay [9], in [10], in [11] and in assay [13] was “inactive” each time. Further, the Potency result (in assay [14]; in the assay with Aromatase (Homo sapiens)) was “inactive” throughout. For the same compound, the call in [12] was inactive.

As for `O=C(CCC1CCN(Cc2ccccc2)CC1)c1ccc2c(c1)NCCCC2`, the Potency result in assay [1], in [5], in [15], in assay [6], in assay [7] and in assay [16] was “inactive” each time. Besides, the Potency entry in [17] is “inactive”. For the same compound, the Potency in assay [2] is 2.37 µM (active); in assay [3] it was 2.98 µM (active); in assay [4], 8.41 µM (active); in [9] it was 29.8 µM (active); in assay [11], 11.9 µM (active). The call in assay [12] was inactive.

In the case of `Nc1ccc(Cl)cc1[N+](=O)[O-]`, the Potency entry in assay [1], in [2], in [3], in assay [4], in assay [5] and in assay [6] was “inactive” each time. The Potency result in assay [7], in [9], in assay [16], in [13], in assay [17] and in assay [18] was “inactive” in each case. For the same compound, the Potency result in assay [14] was “inactive”. In addition, the result in [12] was inactive.

For `CCC(=O)OC/C=C/c1ccccc1`, the Potency result in assay [1], in [2], in assay [3], in [4], in assay [5] and in assay [8] was “inactive” each time. Moreover, the Potency entry in assay [10], in assay [16], in assay [13], in assay [17], in [18] and in assay [14] was “inactive” in each case. Moreover, in the assay with Aromatase (Homo sapiens), the Potency result is “inactive”. Moreover, the outcome in assay [12] was inactive. In [19], the Potency is 68.6 µM (active).

With `CCc1cccc(N(C)C(N)=Nc2cccc3ccccc23)c1`, the Potency entry (in [1]; in assay [5]; in [15]; in assay [7]; with Aromatase (Homo sapiens)) was “inactive” in each case. The Potency in assay [2] was 5.96 µM (active); in assay [3] it was 11.9 µM (active); in [4], 11.9 µM (active); in [10], 18.8 µM (active); in assay [11] it was 21.1 µM (active). In addition, the call in assay [12] was inactive.

Regarding `CC(Cl)C(Cl)Cl` (stereo not drawn), the Potency entry in assay [1], in assay [2], in assay [3], in assay [4], in [5] and in assay [8] was “inactive” each time. In addition, the Potency result in assay [10], in [11], in assay [16], in assay [13], in [17] and in [19] was “inactive” each time. The Potency entry (in assay [18]; in [14]; with Aromatase (Homo sapiens)) was “inactive” throughout. The compound was classed as inactive in assay [12].

As to `Cc1c(C(=O)NN2CCCCC2)nn(-c2ccc(Cl)cc2Cl)c1-c1ccc(Cl)cc1`, the Potency result in [1], in [5], in assay [7], in assay [17], in assay [19] and in assay [18] was “inactive” each time. The Potency entry (in assay [14]; in the assay with Aromatase (Homo sapiens)) was “inactive” throughout. Further, the Potency in assay [2] was 11.9 µM (active); in [3], 11.9 µM (active); in assay [4], 11.9 µM (active); in [15], 19 µM (active); in assay [11] it was 11.9 µM (active).

For `CCCCCCOC(=O)CCCCCCCC(=O)OCCCCCC`, the Potency result in assay [1], in [2], in [3], in [4], in [5] and in assay [8] was “inactive” throughout. The Potency result in [10], in [11], in assay [13] and in assay [14] was “inactive” in each case. Further, the outcome in assay [12] was inactive.

As for `O=Cc1c(Cl)cccc1Cl`, the Potency result in assay [1], in assay [2], in [3], in [4], in [5] and in assay [8] was “inactive” each time. Moreover, the Potency result in assay [10], in [16], in assay [13], in [17], in assay [19] and in assay [18] was “inactive” each time. The Potency result (in assay [14]; in the assay with Aromatase (Homo sapiens)) was “inactive” each time. Moreover, the result in [12] was inactive.
